“And” between values parts separate entries of the source, which are not always exact repeats. Equal values may be shown once. The source made the active and inactive calls.

For assay [1], the system named is Plasmodium falciparum Sir2 (PF13_0152, Sir2A). Nature of the assay: Plasmodium falciparum Sir2A binding compounds – biochemical, small-molecule microarray, 635 nm fluorescence, primary screen (AID 1098).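 Note: score merges spot fluorescence intensity with its signal-to-noise ratio.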 Particulars: fluorescence 635 nm, higher = more signal.
A short description of assay [2]: probe aDKK1 binding to arrayed compounds – biochemical, biotinylated probe, 635/667 nm fluorescence, primary screen (AID 1099).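 Note: score merges 667nm spot fluorescence with signal to noise across triplicate slides.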 Particulars: small-molecule microarray, higher = more signal.
A short description of assay [3]: probe aCHRDL2 binding to arrayed compounds – biochemical, biotinylated probe, 635/667 nm fluorescence, primary screen (AID 1100). Particulars: small-molecule microarray, higher = more signal.
Assay [4] is described as follows: change in splice reporter luminescence, either direction, cell-based, HEK293, spliceosome inhibition project, primary screen (AID 1101).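 Note: HEK293 cells carrying a splicing-competent luciferase reporter gene; test concentration not given here.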 Particulars: HEK293 splicing luciferase reporter, 24 h, higher = more signal, called active from +8 up or from −8 down. Background: A reporter such as luciferase makes a cellular process visible.
In assay [5] the target is Fibroblast growth factor 10 (Homo sapiens) (UniProt O15520). Nature of the assay: compounds binding fibroblast growth factor 10 – biochemical, small-molecule microarray, 635 nm fluorescence, primary screen (AID 1102). Particulars: FGF10 binding, fluorescence 635 nm, higher = more signal.
Fibroblast growth factor 10 (Homo sapiens), sequence (O15520 whole entry, looked up): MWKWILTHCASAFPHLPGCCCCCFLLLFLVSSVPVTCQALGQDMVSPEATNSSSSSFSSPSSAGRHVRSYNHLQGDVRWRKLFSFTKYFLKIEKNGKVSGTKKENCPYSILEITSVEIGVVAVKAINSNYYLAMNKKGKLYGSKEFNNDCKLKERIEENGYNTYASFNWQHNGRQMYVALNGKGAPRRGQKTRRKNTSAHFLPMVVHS
For assay [6], the system named is glycogen synthase kinase-3 (GSK3A per assay name; protocol says GSK3B). Nature of the assay: compounds binding glycogen synthase kinase-3 – biochemical, small-molecule microarray, 635 nm fluorescence, GSK3A, primary screen (AID 1103). Note: the record names both GSK3A and GSK3B. Particulars: fluorescence 635 nm, higher = more signal.
The target of assay [7] is Epidermal growth factor receptor (Homo sapiens) (UniProt P00533). Nature of the assay: compounds binding epidermal growth factor receptor – biochemical, small-molecule microarray, 635 nm fluorescence, primary screen (AID 1104).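 Note: score merges 667 nm emission intensity with spot signal to noise over triplicate slides.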 Particulars: EGFR binding, higher = more signal.
Epidermal growth factor receptor (Homo sapiens), sequence (P00533 whole entry, looked up): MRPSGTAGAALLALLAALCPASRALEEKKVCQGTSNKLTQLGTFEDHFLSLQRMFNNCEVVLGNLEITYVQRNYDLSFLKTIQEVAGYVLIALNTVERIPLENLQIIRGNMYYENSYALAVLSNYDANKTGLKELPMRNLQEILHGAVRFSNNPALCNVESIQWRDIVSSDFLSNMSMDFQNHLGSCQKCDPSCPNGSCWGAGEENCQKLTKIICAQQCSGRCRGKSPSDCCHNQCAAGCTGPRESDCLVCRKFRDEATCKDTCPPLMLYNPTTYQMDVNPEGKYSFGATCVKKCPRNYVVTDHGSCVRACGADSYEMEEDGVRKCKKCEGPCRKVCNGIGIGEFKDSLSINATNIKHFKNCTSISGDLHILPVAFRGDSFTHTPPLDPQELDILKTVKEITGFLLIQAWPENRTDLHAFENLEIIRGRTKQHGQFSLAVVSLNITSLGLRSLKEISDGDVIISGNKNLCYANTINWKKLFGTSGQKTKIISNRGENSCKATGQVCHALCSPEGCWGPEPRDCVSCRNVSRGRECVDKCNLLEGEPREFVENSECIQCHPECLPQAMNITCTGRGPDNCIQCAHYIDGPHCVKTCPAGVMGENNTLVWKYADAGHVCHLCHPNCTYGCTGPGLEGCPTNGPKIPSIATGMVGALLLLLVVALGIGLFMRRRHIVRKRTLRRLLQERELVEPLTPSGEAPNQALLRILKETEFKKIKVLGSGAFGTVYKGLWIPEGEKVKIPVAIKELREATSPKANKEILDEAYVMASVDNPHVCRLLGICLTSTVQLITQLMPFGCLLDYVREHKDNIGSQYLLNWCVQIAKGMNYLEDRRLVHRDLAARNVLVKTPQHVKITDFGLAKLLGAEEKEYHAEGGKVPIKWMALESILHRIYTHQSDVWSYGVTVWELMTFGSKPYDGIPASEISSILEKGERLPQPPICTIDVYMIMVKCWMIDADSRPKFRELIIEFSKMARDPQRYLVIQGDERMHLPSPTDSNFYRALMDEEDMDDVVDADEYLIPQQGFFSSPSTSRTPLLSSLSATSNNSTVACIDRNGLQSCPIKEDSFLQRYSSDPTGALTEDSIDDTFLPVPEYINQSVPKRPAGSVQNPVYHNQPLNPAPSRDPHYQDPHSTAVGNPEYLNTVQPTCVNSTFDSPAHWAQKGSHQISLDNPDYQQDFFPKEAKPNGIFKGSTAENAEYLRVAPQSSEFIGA
The target in assay [8] is Follistatin-related protein 3 (Homo sapiens) (UniProt O95633). Nature of the assay: compounds binding follistatin-related protein 3 – biochemical, small-molecule microarray, 635 nm fluorescence, primary screen (AID 1105).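 Note: score merges emission near 667 nm and signal to noise per printed spot across three slides.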 Particulars: FSTL3 binding, higher = more signal.
Follistatin-related protein 3 (Homo sapiens), sequence (O95633 whole entry, looked up): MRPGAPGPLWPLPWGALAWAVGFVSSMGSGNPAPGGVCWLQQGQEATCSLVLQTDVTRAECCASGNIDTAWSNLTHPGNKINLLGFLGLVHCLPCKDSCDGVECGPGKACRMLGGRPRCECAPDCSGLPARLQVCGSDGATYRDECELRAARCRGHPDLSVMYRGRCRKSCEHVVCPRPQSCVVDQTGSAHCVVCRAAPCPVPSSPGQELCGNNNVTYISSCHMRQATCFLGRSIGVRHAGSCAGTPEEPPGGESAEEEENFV
Assay [9] concerns the target Dickkopf-related protein 1 (Homo sapiens) (UniProt O94907). Nature of the assay: small molecules binding DKK1 protein – biochemical, small-molecule microarray, 635 nm fluorescence scan, primary screen (AID 1106).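 Note: score merges emission near 667 nm with signal to noise over three replicate slides.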 Particulars: higher = more signal.
The subject of assay [10] is Inhibin beta A chain (activin A). Nature of the assay: small molecules binding activin A – biochemical, small-molecule microarray, 635 nm fluorescence scan, primary screen (AID 1107).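 Note: mouse activin A protein probed at 4.33 µg/mL on printed slides; score merges bound-protein fluorescence near 667 nm with spot signal-to-noise.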 Particulars: INHBA, higher = more signal.
For assay [11], the system named is Human papillomavirus type 1a protein E7 (residues 44-93). Briefly: small molecules binding HPV E7 44-93 – biochemical, small-molecule microarray, residues 44-93, 635 nm fluorescence, primary screen (AID 1108).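 Note: E7 fragment applied at 1 µg/mL in TBST for 1 h at 4 C; score combines spot fluorescence with its signal to noise ratio.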 Particulars: fluorescence 635 nm, higher = more signal.
A short description of assay [12]: hepatitis C replication reporter changes, two-sided – Huh7 cells, luciferase reporter, HCV replication inhibitor project, primary screen (AID 1109).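 Note: huh7 hepatoma cells harbouring a luciferase neomycin HCV replicon reporter; luciferase luminescence as measure of HCV replicon replication; test concentration not given here.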 Particulars: Huh7 HCV replicon luciferase reporter, 48 h; higher = more signal.
In assay [13] the target is Left-right determination factor 2 (Homo sapiens) (UniProt O00292). Briefly: small molecules binding LEFTY2 protein – biochemical, small-molecule microarray, 635 nm fluorescence scan, primary screen (AID 1110). Particulars: higher = more signal.
Left-right determination factor 2 (Homo sapiens), sequence (O00292 whole entry, looked up): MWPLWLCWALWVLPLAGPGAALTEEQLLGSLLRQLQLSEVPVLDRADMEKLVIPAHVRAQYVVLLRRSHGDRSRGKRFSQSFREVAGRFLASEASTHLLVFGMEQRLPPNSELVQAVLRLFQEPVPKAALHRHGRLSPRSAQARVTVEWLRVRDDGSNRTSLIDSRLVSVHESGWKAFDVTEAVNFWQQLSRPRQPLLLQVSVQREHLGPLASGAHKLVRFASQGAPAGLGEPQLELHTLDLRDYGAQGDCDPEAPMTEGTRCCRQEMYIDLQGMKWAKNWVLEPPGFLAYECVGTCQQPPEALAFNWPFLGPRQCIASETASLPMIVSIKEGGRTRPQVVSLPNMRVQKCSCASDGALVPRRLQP
Assay [14] addresses Calmodulin-1 (Homo sapiens) (UniProt P0DP23). Nature of the assay: small molecules binding calmodulin-1 with EGTA – biochemical, small-molecule microarray, Cy5-labelled CALM1, profiling panel (AID 1111).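 Note: labelled calmodulin applied in Tris saline Tween buffer holding calcium plus EGTA and DTT.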 Particulars: Cy5-CALM1 binding fluorescence, higher = more signal.
Assay [15] shares this target. Briefly: small molecules binding Ca-loaded calmodulin-1 – biochemical, small-molecule microarray, Cy5-labelled CALM1, plus calcium, artefact control for SMM control-protein annotation, profiling panel (AID 1112).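 Note: score merges spot fluorescence with signal to noise from triplicate slides.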 Particulars: Cy5-CALM1 binding fluorescence, higher = more signal.
A short description of assay [16]: probe aWnt5a binding to arrayed compounds – biochemical, biotinylated probe, 635/667 nm fluorescence, primary screen (AID 1113).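 Note: score merges 667 nm fluorescence intensity with signal-to-noise per printed feature.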 Particulars: small-molecule microarray, higher = more signal.
A short description of assay [17]: probe aShh binding to arrayed compounds – biochemical, biotinylated probe, 635/667 nm fluorescence, primary screen (AID 1114).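 Note: probe is biotin-labelled aShh protein from a stem cell growth factor screen; measures binding of labelled protein to compounds printed on the slide; score merges feature fluorescence at 667 nm with signal-to-noise.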 Particulars: small-molecule microarray, higher = more signal.
Assay [18] can be described thus: probe aNog binding to arrayed compounds – biochemical, biotinylated probe, 635/667 nm fluorescence, primary screen (AID 1115).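 Note: probe is biotinylated aNog protein used at 0.15 µg/mL for 1 h at 4 C; z-score combines 667 nm fluorescence of each spot with its signal to noise.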 Particulars: small-molecule microarray, higher = more signal.
Assay [19] deals with Torsin-1A-interacting protein 1 (Homo sapiens) (UniProt Q5JTV8). Nature of the assay: compound microarray binding of lysate hLAP1 – cell lysate, small-molecule microarray, COS7 lysate, 635/667 nm fluorescence, primary screen (AID 1116). Particulars: 635 nm fluorescence, higher = more signal.
Torsin-1A-interacting protein 1 (Homo sapiens), sequence (Q5JTV8 whole entry, looked up): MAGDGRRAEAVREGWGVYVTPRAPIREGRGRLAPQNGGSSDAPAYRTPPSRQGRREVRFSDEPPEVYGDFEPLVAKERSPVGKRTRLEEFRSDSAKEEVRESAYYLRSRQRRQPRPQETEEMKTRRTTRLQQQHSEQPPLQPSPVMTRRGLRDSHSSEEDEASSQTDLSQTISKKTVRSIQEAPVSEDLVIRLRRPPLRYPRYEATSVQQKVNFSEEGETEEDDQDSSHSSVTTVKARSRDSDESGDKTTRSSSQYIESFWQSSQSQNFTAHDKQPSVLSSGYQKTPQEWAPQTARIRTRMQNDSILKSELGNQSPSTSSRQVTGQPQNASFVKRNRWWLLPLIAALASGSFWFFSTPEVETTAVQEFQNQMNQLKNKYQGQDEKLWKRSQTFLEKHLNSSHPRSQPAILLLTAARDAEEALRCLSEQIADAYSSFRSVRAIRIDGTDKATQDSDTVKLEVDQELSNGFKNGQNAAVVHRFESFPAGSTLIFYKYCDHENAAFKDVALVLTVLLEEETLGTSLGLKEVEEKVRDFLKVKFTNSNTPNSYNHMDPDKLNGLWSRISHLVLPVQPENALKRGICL
In assay [20] the target is Alpha-bungarotoxin (Bungarus multicinctus) (UniProt P60615). Nature of the assay: compounds binding labelled alpha-BTX control protein – biochemical, small-molecule microarray, Alexa647 label, 635/667 nm fluorescence, artefact control for SMM control protein annotation, profiling panel (AID 1117). Particulars: alpha-BTX-A647 binding fluorescence, higher = more signal.
Alpha-bungarotoxin (Bungarus multicinctus), sequence (P60615 whole entry, looked up): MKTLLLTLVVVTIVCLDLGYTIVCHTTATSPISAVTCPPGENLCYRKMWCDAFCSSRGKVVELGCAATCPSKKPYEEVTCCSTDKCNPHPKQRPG

Dickkopf-related protein 1 (Homo sapiens), sequence (O94907 whole entry, looked up): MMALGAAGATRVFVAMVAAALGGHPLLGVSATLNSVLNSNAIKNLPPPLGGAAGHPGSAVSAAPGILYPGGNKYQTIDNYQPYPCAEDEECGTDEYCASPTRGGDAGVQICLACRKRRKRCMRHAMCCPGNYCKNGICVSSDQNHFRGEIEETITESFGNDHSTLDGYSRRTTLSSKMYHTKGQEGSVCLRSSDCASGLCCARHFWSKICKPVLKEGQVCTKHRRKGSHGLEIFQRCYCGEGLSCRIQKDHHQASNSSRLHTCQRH

`COC(=O)[C@@]1(Cc2ccccc2)[C@H]2c3cc(C(=O)N(C)C)n(C[C@H](O)CO)c3C[C@H]2CN1C(=O)c1ccccc1`: the composite z-score in assay [1] was 0.544 and 0.831; in assay [2], 0.781 and 0.66; in assay [3], 0.761 and 1.21; in assay [5], -0.397 and 0.483; in assay [6] it was -0.137 and -0.227; in [7], -0.647 and 0.374. The composite z-score in [8] was -0.397 and 0.0048; in assay [9] it was -0.907 and -0.236; in assay [10], 0.985 and 1.1; in assay [11], 1.13 and -0.569; in [13], -0.724 and 0.396; in assay [14], 0.205 and 2.39. Also, the composite z-score in [15] was 0.696 and 0.624; in assay [16], -0.0346 and 0.0297; in [17], 1.03 and 0.0469; in [18], 0.373 and 1.04; in [19], 2.36 and 1.1; in [20] it was -0.33 and 0.13. For the same compound, the z-score was -2.37 (inactive) and 1.46 (inactive) in assay [4]; -0.38 and -0.668 in [12].
Take `C=CC[C@@H](O)c1ccc(O)c2ccccc12`: the composite z-score was 1.35 and 1.41 in [1]; -0.05 and -0.227 in [2]; -0.0013 and -0.333 in [3]; 0.991 and 1.34 in assay [5]; 0.797 and 1.25 in assay [6]; 1.33 and 1.15 in assay [7]. Also, the composite z-score in [8] is 1.2 and 1.43; in assay [9] it was 0.817 and 1.14; in assay [10] it was 1.38 and 0.954; in assay [11], 0.837 and 1.21; in assay [13], 0.723 and 0.901; in assay [14], -1.52 and -0.403. Moreover, the composite z-score in assay [15] is -1.59 and -1.41; in assay [16] it was -0.101 and -0.0704; in assay [17], 0.296 and -0.0553; in [18] it was -0.369 and -0.55; in assay [19], 0.848 and 0.0091; in assay [20], 2.05 and 1.17. Further, the z-score in assay [4] was -0.879 (inactive) and 3.08 (inactive); in assay [12], -1.89 and -2.65.
Regarding `COC(=O)C1=C(C)N(Cc2ccccc2)C2=C(C(C)=O)C[C@@](O)(C(=O)OC)C(=O)N2[C@@H]1c1ccccc1`, the composite z-score in assay [1] was 1.58 and 0.326; in assay [2], -0.301 and -0.205; in assay [3], -0.764 and -0.229; in [5] it was 0.988 and 0.0571; in assay [6], 0.74 and -0.0162; in assay [7], 0.381 and 0.348. The composite z-score in [8] is 0.869 and 0.521; in [9], 0.801 and 0.478; in [10], 0.522 and 1.28; in assay [11], 0.594 and -0.54; in assay [13], 0.85 and 0.187; in assay [14], -1 and -0.501. Besides, the composite z-score in assay [15] is -1.13 and -0.338; in assay [16] it was -0.0512 and -0.18; in [17], 0.0465 and 0.0121; in [18], 0.127 and -0.247; in [19], 0.974 and -0.069; in assay [20], -0.634 and 0.42. Also, the z-score in [4] was -0.805 (inactive) and -0.873 (inactive); in assay [12], -0.347 and 1.11.
For the compound `C=CCN(C(=O)C1N(c2c(Cl)cccc2CO)C(=O)C2C(C(=O)O)C3C=CC21O3)C(C)(C)C` (stereo not given), the composite z-score in [1] is 0.769 and -1.57; in assay [2], -0.525 and -0.241; in [3], -0.269 and 0.798; in assay [5], -0.788 and -1.43; in assay [6], -1.39 and -0.911; in assay [7] it was -1.85 and -0.913. In addition, the composite z-score in assay [8] is -0.332 and 0.322; in assay [9], -2.02 and -2.22; in assay [10], -0.918 and -0.985; in [11], -0.375 and -1.73; in assay [13], -2.64 and -2.81; in assay [14], -0.68 and -0.347. In addition, the composite z-score is -0.0519 and 0.673 in assay [15]; -0.334 and -0.28 in assay [16]; -0.544 and -0.123 in assay [17]; 0.793 and -0.124 in [18]; -0.879 and -1.71 in [19]; -1.09 and -1.44 in [20]. The z-score is -0.859 (inactive) and -1.07 (inactive) in assay [4]; -0.892 and -0.519 in assay [12].
Regarding `C=CCN(C(=O)C1N(CCOCCO)C(=O)C2C(C(=O)O)C3C=CC21O3)C(C)(C)C` (stereo not given), the composite z-score in assay [1] was 1.73 and -1.59; in assay [2], -0.128 and -0.31; in [3], 0.867 and 0.619; in assay [5], -1.8 and -1.24; in assay [6] it was -1.76 and -0.852; in [7], -2.23 and -1.56. Moreover, the composite z-score in assay [8] was -2.47 and -1.69; in [9], -2.47 and -1.32; in assay [10], -1.84 and -3.28; in [11], -1.22 and -1.53; in assay [13] it was -4.53 and -1.35; in [14] it was -0.219 and -0.133. Also, the composite z-score in assay [15] was 0.785 and 0.498; in [16], -0.27 and -0.352; in assay [17] it was -0.138 and -0.214; in assay [18], -0.158 and -0.509; in assay [19], -1.53 and -1.78; in assay [20], -0.606 and -0.737. Further, the z-score was -0.235 (inactive) and 0.32 (inactive) in [4]; 0.178 and 0.975 in assay [12].

Values taken from PubChem BioAssay.
